Experimental data from PubChem BioAssay (NCATS).
Inconclusive results are not listed. Activity calls are given as the source filed them. Unless noted, the call rests on the fitted dose curve; in most records, active means well fitted curve in either direction with a large enough effect (not every such curve was filed as active); inconclusive means small, poorly fitted or top-dose-only effect, or another doubt; inactive means flat fitted curve, though single readings scatter.

Experiments:
[1] = target: Lysosomal acid glucosylceramidase (Homo sapiens) (UniProt P04062); test: Glucocerebrosidase-p2 (AID 348; in the data active means potency below about 10 µM; further: potency means the concentration at half of the fitted maximal effect); conditions: purified GBA, blue fluorogenic substrate, 40 min
Chain of Lysosomal acid glucosylceramidase (Homo sapiens) (P04062 whole entry, looked up): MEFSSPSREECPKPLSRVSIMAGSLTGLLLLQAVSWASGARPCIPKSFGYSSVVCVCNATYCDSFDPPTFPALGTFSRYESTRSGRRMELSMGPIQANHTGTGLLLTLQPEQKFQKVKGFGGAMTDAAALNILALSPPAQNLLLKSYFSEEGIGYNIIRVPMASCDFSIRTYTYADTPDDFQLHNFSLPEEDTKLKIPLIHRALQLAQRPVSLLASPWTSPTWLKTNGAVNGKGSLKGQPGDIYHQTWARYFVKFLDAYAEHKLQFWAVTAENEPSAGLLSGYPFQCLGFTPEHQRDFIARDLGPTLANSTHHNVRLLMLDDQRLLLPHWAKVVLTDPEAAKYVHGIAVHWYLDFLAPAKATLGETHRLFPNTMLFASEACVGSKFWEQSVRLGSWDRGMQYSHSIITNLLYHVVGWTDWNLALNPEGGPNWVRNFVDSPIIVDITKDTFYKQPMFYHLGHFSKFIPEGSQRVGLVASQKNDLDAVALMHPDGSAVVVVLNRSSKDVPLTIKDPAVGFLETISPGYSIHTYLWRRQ
Summary of the method: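 Normal human glucocerebrosidase (0.2 nM) with blue fluorogenic substrate (80 uM final) in citrate/phosphate pH 5.9 with 10mM sodium taurocholate, 0.01% tween-20; 40 min RT, NaOH/glycine stop; fluorescence Ex 365/Em 440; AC50 from a titration from 0.6 nM upwards.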

[2] = target: Cytochrome P450 1A2 (Homo sapiens) (UniProt P05177); test: p450-cyp1a2 (AID 410; calls by dose curve; further: potency means the concentration at half of the fitted maximal effect); conditions: recombinant CYP1A2, luciferin-ME demethylation, luminescence; series mostly up to 57 µM
Chain of Cytochrome P450 1A2 (Homo sapiens) (P05177 whole entry, looked up): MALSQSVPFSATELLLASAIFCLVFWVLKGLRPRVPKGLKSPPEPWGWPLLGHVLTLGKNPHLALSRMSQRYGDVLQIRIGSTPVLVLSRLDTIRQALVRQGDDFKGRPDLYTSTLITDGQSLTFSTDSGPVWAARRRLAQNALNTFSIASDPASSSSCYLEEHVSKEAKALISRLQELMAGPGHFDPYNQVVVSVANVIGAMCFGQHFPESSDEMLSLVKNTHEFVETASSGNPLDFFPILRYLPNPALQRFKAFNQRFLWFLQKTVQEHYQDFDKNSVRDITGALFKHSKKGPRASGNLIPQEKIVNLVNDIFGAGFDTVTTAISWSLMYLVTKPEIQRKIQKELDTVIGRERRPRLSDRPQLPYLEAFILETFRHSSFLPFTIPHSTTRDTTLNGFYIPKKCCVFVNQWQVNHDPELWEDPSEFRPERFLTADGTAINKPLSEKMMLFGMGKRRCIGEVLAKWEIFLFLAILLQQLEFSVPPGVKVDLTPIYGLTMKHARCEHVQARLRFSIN
Summary of the method: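 O-Demethylation of luciferin 6' methyl ether by human CYP1A2 is monitored as luciferase luminescence. Substrate sits at Km (100uM); enzyme is 20nM. Values are scaled to 57 uM furafylline as maximal inhibition.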

[3] = NFAT Signaling Pathway (AID 444); conditions: Jurkat NFAT-bla M1, carbachol, beta-lactamase ratio, 5 h; at 7.69 µM (top of the series) unless noted;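 further: carbachol stimulus at about its EC50 of 1 µM final; on the % scale 0 is the no-effect control and ±100 the full control effect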
Summary of the method: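 Read-out: CCF4 FRET ratio (460 nm/530 nm) after 1 h RT dye loading, used for %activity and AC50 from titration series. Cells: Jurkat NFAT-β-lactamase/M1 line, treated with compound plus 1 uM carbachol for 5 h, 37 °C.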

[4] = Stat Signaling Pathway (AID 446); conditions: ME-180 SIE beta-lactamase reporter, IL-6 stimulated, 5 h; at 7.69 µM (top of the series) unless noted;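 further: ME-180 cervical cancer cells given 40 pM IL-6 alongside compound; SIE-controlled beta-lactamase reporter measured as 460/530 nm FRET emission ratio; on the % scale 0 is the no-effect control and ±100 the full control effect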
Summary of the method: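 Overnight-plated ME-180 cells bearing a STAT Inducible Element beta-lactamase reporter; 5 h co-exposure to compound and 40 pM IL-6; values normalized to 300 pM IL-6 and 125 nM JAK inhibitor controls.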

[5] = target: Glucocorticoid receptor (Homo sapiens) (UniProt P04150); test: GR-GFP Redistribution (AID 450;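 active means compounds whose dose series gives a full or clear partial fitted curve of increased nuclear translocation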; further: potency means the concentration at half of the fitted maximal effect); conditions: U2OS GR-GFP nuclear translocation, laser cytometry, 2 h
Chain of Glucocorticoid receptor (Homo sapiens) (P04150 whole entry, looked up, the tested form may be a part): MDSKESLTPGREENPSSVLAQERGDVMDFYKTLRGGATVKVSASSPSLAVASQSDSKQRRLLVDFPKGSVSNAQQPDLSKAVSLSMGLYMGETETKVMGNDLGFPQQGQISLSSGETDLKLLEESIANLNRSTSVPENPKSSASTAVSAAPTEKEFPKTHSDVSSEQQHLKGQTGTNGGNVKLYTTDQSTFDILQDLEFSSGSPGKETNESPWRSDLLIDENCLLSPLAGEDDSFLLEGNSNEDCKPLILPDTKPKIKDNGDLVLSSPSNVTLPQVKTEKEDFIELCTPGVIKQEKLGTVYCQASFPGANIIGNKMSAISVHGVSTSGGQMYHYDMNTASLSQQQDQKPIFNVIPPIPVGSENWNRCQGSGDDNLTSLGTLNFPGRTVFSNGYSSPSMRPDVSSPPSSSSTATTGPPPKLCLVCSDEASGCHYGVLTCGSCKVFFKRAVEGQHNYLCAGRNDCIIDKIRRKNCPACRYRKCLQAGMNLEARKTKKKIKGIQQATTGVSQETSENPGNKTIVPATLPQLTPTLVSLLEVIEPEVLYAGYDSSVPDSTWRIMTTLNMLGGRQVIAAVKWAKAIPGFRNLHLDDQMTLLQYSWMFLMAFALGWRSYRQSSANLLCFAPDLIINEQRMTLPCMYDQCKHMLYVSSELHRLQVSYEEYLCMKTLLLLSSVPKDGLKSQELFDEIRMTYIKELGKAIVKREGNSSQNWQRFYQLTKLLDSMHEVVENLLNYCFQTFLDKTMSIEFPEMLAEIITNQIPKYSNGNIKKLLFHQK

[6] = target: Glucocorticoid receptor (Homo sapiens) (UniProt P04150); test: GR-EFC Redistribution (AID 451; calls by dose curve; further: potency means the concentration at half of the fitted maximal effect); conditions: CHO-K1 GR-EFC translocation, beta-gal luminescence, 2 h
Summary of the method: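 Translocation of GR-ED fusion to nuclear EA restores b-gal, read by luminescence after 1 h room-temperature detection. Engineered CHO-K1 biosensor cells, 1,000/well, exposed 2 h at 37 C to titrations up to 46 uM final.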

[7] = target: Mitogen-activated protein kinase 10 (Mus musculus) (UniProt Q61831); test: JNK3 AlphaScreen Assay (AID 530); conditions: JNK3 lysate, c-Jun phosphorylation; series mostly up to 57.1 µM;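 further: kinase came from lysate of stimulated human HepG2 cells; signal reports phosphorylation of biotinylated GST-cJun 1-79 at Ser73 with 10 µM ATP; on the % scale 0 is the no-effect control and ±100 the full control effect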
Summary of the method: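 qHTS titrations with 15 min compound pre-incubation before adding ATP (10 uM final). Read-out: AlphaScreen of Ser73-phosphorylated biotin-GST-cJun using HepG2 lysate JNK3 activated by IL-1β and TNFα.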

[8] = target: 3',5'-cyclic-AMP phosphodiesterase 4B (Homo sapiens) (UniProt Q07343); test: qHTS Assay for Inhibitors of PDE-IV (AID 607; active means well fitted activation curve with a large enough effect in the main read-out, with a control signal flat, not every such curve was filed as active; further: % of control where 0% means no effect); conditions: HEK293 ACTOne CNG channel cells, membrane potential fluorescence; series mostly up to 22.9 µM
Chain of 3',5'-cyclic-AMP phosphodiesterase 4B (Homo sapiens) (Q07343 whole entry, looked up): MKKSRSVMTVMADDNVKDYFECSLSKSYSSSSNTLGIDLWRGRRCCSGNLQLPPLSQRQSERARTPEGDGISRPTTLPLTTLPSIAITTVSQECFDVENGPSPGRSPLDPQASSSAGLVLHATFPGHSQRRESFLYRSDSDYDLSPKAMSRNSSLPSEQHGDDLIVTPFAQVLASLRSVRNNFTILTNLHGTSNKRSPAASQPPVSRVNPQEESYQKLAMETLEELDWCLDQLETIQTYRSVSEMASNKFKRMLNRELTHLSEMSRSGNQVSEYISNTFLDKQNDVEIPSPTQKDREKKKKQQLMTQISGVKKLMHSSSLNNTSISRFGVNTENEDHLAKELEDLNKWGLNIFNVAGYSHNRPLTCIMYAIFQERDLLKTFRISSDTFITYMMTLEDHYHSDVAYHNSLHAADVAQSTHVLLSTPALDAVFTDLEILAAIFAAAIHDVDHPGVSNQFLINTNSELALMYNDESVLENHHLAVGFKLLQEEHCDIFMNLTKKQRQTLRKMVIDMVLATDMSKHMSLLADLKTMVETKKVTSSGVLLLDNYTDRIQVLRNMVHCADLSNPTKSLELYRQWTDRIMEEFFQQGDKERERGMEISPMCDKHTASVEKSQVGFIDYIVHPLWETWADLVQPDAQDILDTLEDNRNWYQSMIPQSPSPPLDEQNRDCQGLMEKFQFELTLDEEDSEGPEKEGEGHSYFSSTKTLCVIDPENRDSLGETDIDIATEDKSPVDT
Summary of the method: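 Live HEK293 cells with a modified cyclic nucleotide-gated (CNG) channel report intracellular cAMP via membrane-potential dye fluorescence (ex 535/em 590 nm). Endogenous PDE-IV was targeted. Compounds were tested at up to 22.9 uM final; RO 20-1724 100 uM served as control.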

[9] = target: Cytochrome P450 3A4 (Homo sapiens) (UniProt P08684); test: qHTS Assay for Activators of Cytochrome P450 3A4 (AID 885; active means well fitted curve in the direction sought with a large enough effect; an effect the other way counts as inactive or inconclusive; further: nearly all actives have a fitted effect of over 65% in size); conditions: recombinant CYP3A4, Luciferin-PPXE luminescence, 60 min; series mostly up to 57.1 µM
Chain of Cytochrome P450 3A4 (Homo sapiens) (P08684 whole entry, looked up): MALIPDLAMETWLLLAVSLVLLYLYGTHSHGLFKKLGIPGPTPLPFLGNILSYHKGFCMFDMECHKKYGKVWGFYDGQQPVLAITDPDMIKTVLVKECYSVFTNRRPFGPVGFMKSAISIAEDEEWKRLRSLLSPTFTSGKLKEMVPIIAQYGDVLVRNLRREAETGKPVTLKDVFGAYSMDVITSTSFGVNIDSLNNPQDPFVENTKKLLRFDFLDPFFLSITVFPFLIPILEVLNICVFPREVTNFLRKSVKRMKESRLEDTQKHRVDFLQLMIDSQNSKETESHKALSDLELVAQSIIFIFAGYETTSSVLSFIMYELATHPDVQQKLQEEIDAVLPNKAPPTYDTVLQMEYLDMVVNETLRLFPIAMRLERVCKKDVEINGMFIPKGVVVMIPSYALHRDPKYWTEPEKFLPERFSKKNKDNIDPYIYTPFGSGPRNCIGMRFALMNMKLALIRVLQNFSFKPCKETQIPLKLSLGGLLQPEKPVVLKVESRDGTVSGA
Summary of the method: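 Using 20nM recombinant human CYP3A4 in potassium phosphate (200mM), substrate Luciferin-PPXE at 25uM, luminescent luciferin detection followed a 60-min RT NADPH reaction; data scaled to 57 uM ketoconazole.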

[10] = Confirmation and Secondary Assay for Modulators of Hemoglobin Beta Chain Splicing at IVS2 654 locus (AID 910; active means well fitted curve in the direction sought with a large enough effect; an effect the other way counts as inactive or inconclusive;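 further: HeLa cells stably carrying EGFP split by mutant beta-globin IVS2-654 intron; per-well total GFP intensity by laser scanning cytometry after 2-day treatment; % of control where 0% means no effect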); conditions: HeLa EGFP-654 splicing reporter, GFP fluorescence, 48 h; series mostly up to 38.3 µM
Summary of the method: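 Readout: per-well total peak green fluorescence (488 nm ex, 500–520 nm em) from objects 5–250 µm, reflecting correct splicing of an EGFP-654 reporter. Compounds were applied for 2 days at 37 °C to overnight-plated HeLa EGFP-654 cells; controls were DMSO and 500 nM IVS2-654 PNA.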

[11] = Confirmation and Secondary Assay for Modulators of Hemoglobin Beta Chain Splicing at IVS2 705 locus (AID 930; active means well fitted curve in the direction sought with a large enough effect; an effect the other way counts as inactive or inconclusive;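 further: HeLa cells stably expressing the EGFP-705 splicing reporter; GFP fluorescence per well restored by corrected splicing of the IVS2-705 intron in EGFP; % of control where 0% means no effect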); conditions: HeLa EGFP-705 splicing reporter, GFP fluorescence, 48 h; series mostly up to 38.3 µM
Summary of the method: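 Secondary splice-site specificity test uses HeLa expressing CMV-driven EGFP interrupted by IVS2-705; cells were treated 2 days at 37C with 500 nM antisense PNA as positive control.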

[12] = qHTS Assay for Lipid Storage Modulators (AID 1519; calls by dose curve); conditions: Drosophila S3 cells, BODIPY lipid droplet/cell ratio, laser cytometry, cells loaded with oleic acid; for activity change, negative = inhibition: at 57.5 µM (top of the series)
Summary of the method: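 Cells seeded at 5,000 per well were treated with compounds over a concentration series and loaded with oleic acid (400 uM, as added). Lipid droplet fluorescence (488 nm excitation, 500-530 nm channel) was read by laser-scanning cytometry and normalized to 20 uM Triacsin C.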

[13] = target: Cytochrome P450 3A4 (Homo sapiens) (UniProt P08684); test: qHTS Assay for Inhibitors and Substrates of Cytochrome P450 3A4 (AID 884; active means well fitted curve in the direction sought with a large enough effect; an effect the other way counts as inactive or inconclusive; further: potency means the concentration at half of the fitted maximal effect; nearly all actives have a fitted effect of over 50% in size); conditions: recombinant CYP3A4, Luciferin-PPXE luminescence; series mostly up to 57.1 µM
Summary of the method: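 Luminescent readout of luciferin produced by CYP3A4 (20 nM) dealkylation of Luciferin-PPXE, 25 uM (its KM). NADPH-driven reaction ran 60 min at RT after 10 min compound preincubation; data scaled to 57 uM ketoconazole as 100% inhibition.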

[14] = target: Cytochrome P450 2D6 (Homo sapiens) (UniProt P10635); test: qHTS Assay for Inhibitors and Substrates of Cytochrome P450 2D6 (AID 891; active means well fitted curve in the direction sought with a large enough effect; an effect the other way counts as inactive or inconclusive; further: potency means the concentration at half of the fitted maximal effect; nearly all actives have a fitted effect of over 60% in size); conditions: recombinant CYP2D6, luciferin-ME EGE luminescence; series mostly up to 57.1 µM
Chain of Cytochrome P450 2D6 (Homo sapiens) (P10635 whole entry, looked up): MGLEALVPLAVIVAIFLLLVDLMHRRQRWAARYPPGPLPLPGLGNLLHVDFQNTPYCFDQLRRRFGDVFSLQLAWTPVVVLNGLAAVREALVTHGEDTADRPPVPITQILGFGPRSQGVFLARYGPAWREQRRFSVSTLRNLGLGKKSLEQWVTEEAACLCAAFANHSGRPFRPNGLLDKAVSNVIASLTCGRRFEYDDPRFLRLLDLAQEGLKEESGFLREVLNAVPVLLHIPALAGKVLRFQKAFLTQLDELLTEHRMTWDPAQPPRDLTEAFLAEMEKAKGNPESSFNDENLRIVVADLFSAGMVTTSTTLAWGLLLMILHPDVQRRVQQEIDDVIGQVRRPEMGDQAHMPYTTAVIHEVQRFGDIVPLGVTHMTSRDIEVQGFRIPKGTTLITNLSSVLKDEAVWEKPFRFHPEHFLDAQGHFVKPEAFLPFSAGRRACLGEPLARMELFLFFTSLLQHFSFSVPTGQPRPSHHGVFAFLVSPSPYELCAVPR
Summary of the method: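 Luminescent read-out of luciferin formed by 5 nM human CYP2D6 demethylating 30 uM Luciferin-ME EGE (Km level) over 60 min at room temperature after NADPH regeneration addition. Data normalized to full inhibition by 1.43 uM quinidine.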

[15] = AP1 Signaling Pathway (AID 357); conditions: ME-180 (cervical carcinoma) AP-1-bla reporter, EGF-induced, beta-lactamase ratio, 5 h; at 7.69 µM (top of the series) unless noted;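 further: ME-180 reporter cells stimulated with EGF at its EC50 level; on the % scale 0 is the no-effect control and ±100 the full control effect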
Summary of the method: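 A ratiometric CCF4 readout (405 nm excitation; 460 and 530 nm emission) quantified AP-1-driven beta-lactamase in ME-180 cells after 5 h with compound and EC50 EGF; AC50 values were derived for activators and inhibitors.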

[16] = target: Cytochrome P450 2C19 (Homo sapiens) (UniProt P33261); test: qHTS Assay for Inhibitors and Substrates of Cytochrome P450 2C19 (AID 899; active means well fitted curve in the direction sought with a large enough effect; an effect the other way counts as inactive or inconclusive; further: potency means the concentration at half of the fitted maximal effect; nearly all actives have a fitted effect of over 60% in size); conditions: recombinant CYP2C19, luciferin-H EGE luminescence; series mostly up to 57.1 µM
Chain of Cytochrome P450 2C19 (Homo sapiens) (P33261 whole entry, looked up): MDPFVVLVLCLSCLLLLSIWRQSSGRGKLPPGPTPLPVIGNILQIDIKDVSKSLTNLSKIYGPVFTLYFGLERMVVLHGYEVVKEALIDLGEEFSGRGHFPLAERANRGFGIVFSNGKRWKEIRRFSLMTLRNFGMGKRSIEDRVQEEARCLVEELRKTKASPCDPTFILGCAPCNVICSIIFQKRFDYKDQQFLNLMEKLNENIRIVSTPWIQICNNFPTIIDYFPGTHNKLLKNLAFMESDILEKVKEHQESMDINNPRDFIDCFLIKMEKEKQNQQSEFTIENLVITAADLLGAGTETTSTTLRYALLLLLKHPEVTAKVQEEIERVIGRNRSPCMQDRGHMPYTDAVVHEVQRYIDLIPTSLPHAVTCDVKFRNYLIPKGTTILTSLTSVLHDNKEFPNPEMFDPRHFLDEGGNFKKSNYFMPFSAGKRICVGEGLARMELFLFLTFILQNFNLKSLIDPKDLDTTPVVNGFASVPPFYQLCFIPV
Summary of the method: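 Luminescence readout of luciferin formed from 10uM Luciferin-H EGE (KM level) by 5 nM CYP2C19 in 50mM KPO4. 60 min NADPH-driven reaction at 37C after 10 min compound preincubation; data scaled to 57uM ketoconazole inhibition.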

[17] = measured here: cell count channel max response
[18] = measured here: lipid channel max response

Compound	Potency [1]	Potency [2]	activity change, negative = inhibition [3]	activity, negative = inhibition [4]	Potency [5]	Potency [6]	Potency [7]	Potency [8]	Potency [9]	Potency [10]	outcome [11]	activity change, negative = inhibition [12]	max response [12, 17] [%]	max response [12, 18] [%]	Potency [13]	Potency [14]	activity change, negative = inhibition [15]	Potency [16]
Cc1cccc(CNc2cc(-c3cccc(NS(C)(=O)=O)c3)ncn2)c1	> 11.4 µM (inactive)	10000 nM (active)	20% (inactive)	-17.8% (inactive)	> 46 µM (inactive)	> 46 µM (inactive)	inactive	inactive	inactive	inactive	inactive	-2.47% (inactive)	-3.18	-3.48				
c1cncc(CNc2nc(-c3ccc4c(c3)OCO4)nc3ccccc23)c1	> 11.4 µM (inactive)	100 nM (active)	-3.4% (inactive)	-7.26% (inactive)	> 46 µM (inactive)	> 46 µM (inactive)	inactive		inactive	inactive	inactive	6.87% (inactive)	10.1	18				
c1ccc(Nc2ncnc3ccc(-c4ccc5c(c4)OCO5)cc23)cc1	> 11.4 µM (inactive)	251 nM (active)		8.5% (inactive)	> 46 µM (inactive)	> 46 µM (inactive)	inactive		inactive	inactive	inactive	5.31% (inactive)	-12.2	-7.25	2.51 µM (active)	126 nM (active)		
N#Cc1ccc(CN2CC3(CCN(C(=O)c4ccco4)CC3)C2)cc1	> 11.4 µM (inactive)			4.26% (inactive)		> 46 µM (inactive)	inactive	inactive				4.77% (inactive)	18.6	23.7			-7.09% (inactive)	
O=C(c1csnn1)N1CCC2(CC1)CCN(c1cccc(-c3ccccc3)c1)CC2	> 11.4 µM (inactive)		22.2% (inactive)	-14.3% (inactive)		> 46 µM (inactive)	inactive	inactive				-6.94% (inactive)	9.03	3.45			-21.7% (inactive)	
CN(C)c1ccc(-c2ccc3ncnc(NCc4ccccc4)c3c2)cc1	> 11.4 µM (inactive)	501 nM (active)		-1.76% (inactive)	> 46 µM (inactive)	> 46 µM (inactive)		inactive	inactive		inactive	2.65% (inactive)	-18.1	-15.6	2.51 µM (active)			7.94 µM (active)
